Data reported in the supplement of paper PMC9262897, “Low-cost anti-mycobacterial drug discovery using engineered E. coli” (Nature Communications, 2022).
Where a name gives a salt, the structure may show the parent alone. ± gives the standard deviation of the averaged measurements.

How the values were obtained:
Assay in all cases: growth (OD600 after 10 h); higher = more growth (less inhibition)
[1] = test system: E. coli TESEC Alr+ wild-type control; details: compound 0.1 mM; raw OD600 reference: median of DMSO wells 0.241, cell-free background 0.041
Experimental: (§1)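 TESEC Mtb Alr E. coli, or the Alr+ wild-type control, in 384-well plates with Prestwick library compounds at 0.1 mM and 1% DMSO, across arabinose induction levels of 1E3 to 1E7 nM. Growth is read as OD600 after 10 h at 37 °C in triplicate biological replicates.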

[2] = test system: E. coli TESEC Mtb Alr; details: compound 0.1 mM
Experimental: as §1

[3] = test system: E. coli TESEC Mtb Asd; details: compound 0.1 mM
Experimental: (§2)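 TESEC E. coli strains in which the native enzyme is deleted and replaced by arabinose-inducible Mtb Asd, DapB, CysH or TrpD, each grown in its selective medium. Strains were screened against the Prestwick library at 0.1 mM and 1% DMSO in 384-well format at low and high arabinose induction. Growth is read as OD600 after 10 h in triplicate.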

[4] = test system: E. coli TESEC Mtb DapB; details: compound 0.1 mM
Experimental: as §2

[5] = test system: E. coli TESEC Alr+ wild-type control; details: compound 0.1 mM; raw OD600 reference: median of DMSO wells 0.49, cell-free background 0.052
Experimental: (§3)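 TESEC Mtb Alr E. coli (ΔaraC ΔtolC ΔentC Δalr ΔdadX, arabinose-inducible Mtb Alr) or the Alr+ wild-type control strain, grown in defined M9-fructose medium without D-alanine in 96-well plates with Prestwick library compounds at 0.1 mM and 1% DMSO. Low Alr induction is 0.1 µM arabinose and high induction is 10 mM arabinose.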

[6] = test system: E. coli TESEC Mtb Alr; details: compound 0.1 mM; remark: listed apart in the source
Experimental: as §3

[7] = arabinose 1000 nM, raw OD600 reference: median of DMSO wells 0.294, cell-free background 0.041
[8] = arabinose 10000 nM, raw OD600 reference: median of DMSO wells 0.264, cell-free background 0.041
[9] = arabinose 100000 nM, raw OD600 reference: median of DMSO wells 0.201, cell-free background 0.041
[10] = arabinose 1000000 nM, raw OD600 reference: median of DMSO wells 0.193, cell-free background 0.041
[11] = arabinose 10000000 nM, raw OD600 reference: median of DMSO wells 0.146, cell-free background 0.041
[12] = arabinose induction (level): High, raw OD600 reference: median of DMSO wells 0.331, cell-free background 0.041
[13] = arabinose induction (level): Low, raw OD600 reference: median of DMSO wells 0.417, cell-free background 0.041
[14] = arabinose induction (level): High, raw OD600 reference: median of DMSO wells […], cell-free background 0.041
[15] = arabinose induction (level): Low, raw OD600 reference: median of DMSO wells 0.227, cell-free background 0.041
[16] = arabinose 100 nM, raw OD600 reference: median of DMSO wells 0.413, cell-free background 0.052
[17] = arabinose 10000000 nM, raw OD600 reference: median of DMSO wells […], cell-free background 0.052

Compound	growth [1]	growth [2, 7]	growth [2, 8]	growth [2, 9]	growth [2, 10]	growth [2, 11]	growth [3, 12]	growth [3, 13]	growth [4, 14]	growth [4, 15]	growth [5]	growth [6, 16]	growth [6, 17]
c1coc(CNc2ncnc3nc[nH]c23)c1 [6-Furfurylaminopurine]	0.252 ± 0.0041	0.29 ± 0.014	0.252 ± 0.0053	0.209 ± 0.027	0.181 ± 0.0069	0.138 ± 0.0046	0.341 ± 0.068	0.43 ± 0.043	0.209 ± 0.011	0.221 ± 0.024	0.44 ± 0.022	0.405 ± 0.0075	0.365 ± 0.0057
CCc1oc2ccccc2c1C(=O)c1cc(Br)c(O)c(Br)c1 [Benzbromarone]	0.0407 ± 0.001	0.0448 ± 0.0076	0.0403 ± 0.00069	0.0421 ± 0.0019	0.03953 ± 0.00015	0.047 ± 0.0017	0.0473 ± 0.0012	0.0482 ± 0.002	0.0504 ± 0.0016	0.0491 ± 0.001	0.05037 ± 5.8e-05	0.0588 ± 0.0027	0.0513 ± 0.0023
COC(=O)N/N=C/c1c[n+]([O-])c2ccccc2[n+]1[O-] [Carbadox]	0.197 ± 0.014	0.23 ± 0.011	0.1488 ± 0.00015	0.116 ± 0.003	0.117 ± 0.0034	0.142 ± 0.0022	0.163 ± 0.015	0.192 ± 0.054	0.163 ± 0.017	0.168 ± 0.0094	0.143 ± 0.0067	0.157 ± 0.013	0.082 ± 0.0067
COc1cc(OC)c(C(=O)CCCN2CCCC2)c(OC)c1 [Buflomedil hydrochloride]	0.238 ± 0.0082	0.296 ± 0.0094	0.269 ± 0.0091	0.201 ± 0.04	0.189 ± 0.0075	0.146 ± 0.0076	0.274 ± 0.033	0.335 ± 0.064	0.166 ± 0.041	0.188 ± 0.01	0.642 ± 0.053	0.407 ± 0.0067	0.345 ± 0.0037
CCC(=O)O[C@@H](O[P@](=O)(CCCCc1ccccc1)CC(=O)N1C[C@H](C2CCCCC2)C[C@H]1C(=O)O)C(C)C [Fosinopril]	0.221 ± 0.007	0.33 ± 0.0063	0.25 ± 0.015	0.281 ± 0.018	0.0879 ± 0.0031	0.154 ± 0.0039	0.185 ± 0.013	0.351 ± 0.065	0.165 ± 0.0076	0.226 ± 0.017	0.508 ± 0.076	0.334 ± 0.044	0.0696 ± 0.00091
CCc1c2c(nc3ccc(OC(=O)N4CCC(N5CCCCC5)CC4)cc13)-c1cc3c(c(=O)n1C2)COC(=O)[C@]3(O)CC [Irinotecan hydrochloride trihydrate]	0.234 ± 0.0062	0.32 ± 0.0061	0.2556 ± 0.0019	0.218 ± 0.015	0.18 ± 0.0024	0.156 ± 0.0056	0.321 ± 0.042	0.414 ± 0.026	0.227 ± 0.0094	0.243 ± 0.0046	0.514 ± 0.052	0.401 ± 0.0022	0.366 ± 0.018
CCn1cc(C(=O)O)c(=O)c2cc(F)c(N3CCN(C)CC3)cc21 [Pefloxacine]	0.0478 ± 0.00026	0.0453 ± 0.00047	0.0396 ± 0.00047	0.0454 ± 0.0017	0.04 ± 0.00096	0.05157 ± 0.0004	0.0645 ± 0.0063	0.0631 ± 0.0043	0.0696 ± 0.0096	0.0585 ± 0.002	0.0507 ± 0.0001	0.0539 ± 0.00064	0.0515 ± 0.00064
CCOC(=O)NNc1nncc2ccccc12 [Todralazine hydrochloride]	0.252 ± 0.0065	0.3001 ± 0.00089	0.252 ± 0.0082	0.246 ± 0.03	0.181 ± 0.0025	0.16 ± 0.005	0.361 ± 0.1	0.346 ± 0.078	0.206 ± 0.011	0.275 ± 0.03	0.452 ± 0.021	0.406 ± 0.0052	0.271 ± 0.17
CCN[C@H]1CN(CCCOC)S(=O)(=O)c2sc(S(N)(=O)=O)cc21 [Brinzolamide]	0.248 ± 0.012	0.282 ± 0.017	0.261 ± 0.0091	0.219 ± 0.03	0.182 ± 0.0056	0.135 ± 0.0031	0.259 ± 0.085	0.385 ± 0.11	0.202 ± 0.013	0.215 ± 0.011	0.579 ± 0.098	0.405 ± 0.0097	0.3104 ± 0.0022
